Screening results from PubChem BioAssay.
CHRM1 PAM = positive allosteric modulators of human M1 muscarinic receptor | CHO-K1 hM1, Fluo-8 calcium fluorescence, ACh EC20; 0% = ACh EC20, 100% = maximal ACh | activation, % at 3 µM | actives 0.088% (n = 360,000); in the data active = activation above about 19%, passing the limit was not always enough
Target sequence (P11229 whole entry, looked up): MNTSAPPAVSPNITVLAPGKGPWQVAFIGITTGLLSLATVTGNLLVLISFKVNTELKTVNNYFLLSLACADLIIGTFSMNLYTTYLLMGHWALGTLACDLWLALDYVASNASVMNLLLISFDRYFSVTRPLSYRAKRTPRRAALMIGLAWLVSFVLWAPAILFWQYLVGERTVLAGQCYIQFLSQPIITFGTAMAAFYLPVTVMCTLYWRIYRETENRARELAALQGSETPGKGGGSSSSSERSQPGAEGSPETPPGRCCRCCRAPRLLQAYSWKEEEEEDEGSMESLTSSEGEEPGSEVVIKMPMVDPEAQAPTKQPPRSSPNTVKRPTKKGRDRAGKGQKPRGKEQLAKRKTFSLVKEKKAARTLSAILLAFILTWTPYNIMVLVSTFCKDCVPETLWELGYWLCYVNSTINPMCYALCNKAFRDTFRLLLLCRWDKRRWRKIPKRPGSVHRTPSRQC
CHO-K1 Ca ag = nonselective activator or artifact in parental CHO-K1 cells | Fluo-8 calcium fluorescence; scaled to maximal ATP response, vehicle zero | activation, % at 3 µM | actives 0.48% (n = 360,000) | AID 602248; in the data active = activation above about 15%;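 also: untransfected CHO-K1 host cells lacking M1 receptor as counterscreen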
M1 ag = activates human CHRM1 receptor; AID 588814; activation, % at 3 µM; actives 0.33% (n = 360,000); CHO-K1 hM1, Fluo-8 calcium fluorescence, agonist mode; 0% DMSO, 100% acetylcholine EC100;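 active = activation above the run's mean compound activation plus 3 SD, cut at about 16% in these data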;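 also: peak over basal fluorescence ratio within a 140 s kinetic read after compound addition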
M1 PAM parental = M1 PAM counterscreen hit in parental CHO-K1 cells; ATP EC20, Fluo-8 calcium fluorescence; 0% at ATP EC20, 100% at ATP max; activation, % at 3 µM; actives 0.02% (n = 360,000);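 active = activation above the run cutoff, the mean activation of all test compounds plus 3 SD, cut at about 40% in these data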;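 also: peak over basal fluorescence ratio in a 140 s read after ATP addition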
CHO-K1 Ca antag = nonselective inhibitor or artifact in parental CHO-K1 cells; ATP-induced calcium, Fluo-8 fluorescence; inhibition, % at 3 µM; actives 0.6% (n = 360,000); AID 602250;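 active = inhibition above a per-plate cutoff, the plate's mean sample inhibition plus 3 SD, cut at about 24% in these data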
CHRM1 antagonist = blocks human M1 muscarinic receptor | CHO-K1 hM1, Fluo-8 calcium fluorescence, ACh EC80 antagonist | inhibition, % at 3 µM | actives 1.3% (n = 360,000) | AID 588852;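 active = percent inhibition above its own plate's cutoff, namely the mean of that plate's compound wells plus 3 SD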;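 also: peak over basal fluorescence ratio during 140 s after agonist addition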
Of the large screens only hits and unclear results are named; the others gave an inactive call. Shown are actives, neighbours in structure and some others; about 2.3% of the full set was active somewhere.

O=C(C1=C(O)C(=O)N(c2nccs2)C1c1ccccc1)c1cc2ccccc2o1 (stereo not drawn)	CHO-K1 Ca ag 24.3
CCC(=O)N1CCc2cc(S(=O)(=O)CCC(=O)NCc3cccc(OC)c3)ccc21	CHRM1 antagonist 51.2
COC(=O)[C@@H](Cc1c[nH]c2ccccc12)NCc1cccc(B(O)O)c1	none
CN1CCN(C(c2cccc(Cl)c2)c2ccccc2Cl)CC1 (stereo not drawn)	CHRM1 antagonist 87.6
Cc1c(C=C(C#N)c2ccc([N+](=O)[O-])cc2)c(=O)n(-c2ccccc2)n1C	CHRM1 antagonist 29.9
CC(C)C(NC(=O)c1ccco1)C(=O)NC1CCCCCC1 (stereo not drawn)	none
N#C/C(=C\c1ccc(N2CCOCC2)o1)C(=O)NC1CCCCC1	CHO-K1 Ca ag 16
CCOc1ccc(NC(=O)CN(C)C(=O)c2cc(-c3ccc(OC)cc3)nc3ccccc23)cc1OCC	CHRM1 antagonist 30
COc1ccc(-c2csc(Nc3ccc(S(=O)(=O)Nc4cc(C)on4)cc3)n2)cc1C	CHRM1 antagonist 46.2
Cc1ccc(C(=O)OCC(=O)N2CCCC2)cc1	CHRM1 antagonist 21
Cc1nc(NC(=O)COC(=O)c2ccc(CO)cc2)c(Cl)cc1Cl	none
CC(C)C1C(=O)N(Cc2cn(Cc3ccco3)nn2)CCS(=O)(=O)N1Cc1ccc(-c2ccc(F)cc2)cc1 (stereo not drawn)	none
COc1ccc(CN2CCNC(=O)C2CC(=O)NCCC2=CCCCC2)cc1OC (stereo not drawn)	none
O=C(Nc1ccc(F)c(Cl)c1)Nc1csc2ccccc12	CHO-K1 Ca antag 28
Cc1ccc(S(=O)(=O)N2CCN(C(=O)COC(=O)CCOc3ccc(C(C)(C)C)cc3)CC2)cc1	CHRM1 antagonist 34
CCOc1cc(CNCc2ccccc2)ccc1OCc1ccc(Cl)cc1	CHO-K1 Ca ag 20, CHO-K1 Ca antag 29
COc1ccc(C(=O)NNC(=S)NC(=O)c2ccco2)cc1	none
CN(C)c1ccc(C(C(=O)NCC2CCCO2)N(Cc2ccccc2)C(=O)c2snc(C(N)=O)c2N)cc1 (stereo not drawn)	CHRM1 antagonist 25.6
CN1CCN(c2ncccc2S(=O)(=O)N2CCCCC2)CC1	CHRM1 antagonist 99
Cc1cc(C(=O)CSc2nncs2)c(C)n1-c1c(C)n(C)n(-c2ccccc2)c1=O	CHRM1 antagonist 54
CCN(CC)c1ccc(/C=C(\C#N)c2ccccn2)cc1	CHO-K1 Ca antag 26.2
CCCCCO	none
COC(=O)c1cc(=O)nc(NN=Cc2ccc(OC)cc2)s1	CHO-K1 Ca antag 24
Cc1nc2nc(C)n(CCN3CCOCC3)c(=O)c2c(-c2cccc([N+](=O)[O-])c2)c1C(=O)CCCCCCCCCCN1CCC(c2ccccc2)(c2ccccc2)CC1	CHRM1 antagonist 100
COc1ccc(/C=N/NC(=O)C(=O)/C=C2\NC3(CCCC3)Cc3ccccc32)cc1	CHRM1 PAM 25
C=CCOc1cccc(C(=O)N2CCCC(Nc3ccc4c(c3)OCCO4)C2)c1 (stereo not drawn)	CHO-K1 Ca antag 56.9
CC1(C)CC(=O)C2=C(C1)Nc1ccccc1[S@]2=O	none
CCCNCc1cc(Br)ccc1OCC(=O)NCCc1ccccc1	none
O=C(Nc1ccc([N+](=O)[O-])cc1)c1ccccc1F	none
COc1cccc(NC(=O)C2CCN(C(=O)NC3CCCCC3)CC2)c1	none
COc1ccc(N=C2SCC(=O)N2CCc2ccc(OC)c(OC)c2)cc1	none
COc1ccc(CN(C)C(=O)c2oc3ccccc3c2CSC)cc1F	none
COc1cccc(-c2ccc(NC(=O)C3CCCN(Cc4cnn(C)c4C)C3)cc2)c1 (stereo not drawn)	none
O=C(COC(=O)c1ccc(S(=O)(=O)NCc2ccco2)cc1)Nc1ccc(Cl)cn1	none
Cc1ccc(C(=O)NCCSc2snnc2C)cc1	CHO-K1 Ca antag 43
COc1ccc(-n2cc(CN(C)C(C)c3ccncn3)c(-c3cccc(F)c3)n2)cc1 (stereo not drawn)	none
CCOc1ccccc1CN1CCCC(C(=O)Nc2cccc(-n3cccn3)c2)C1 (stereo not drawn)	CHRM1 antagonist 71
Cc1cc(C)nc(NS(=O)(=O)c2ccc(NC(=O)Cc3ccccc3)cc2)n1	CHO-K1 Ca antag 23.9
S=c1[nH]c2cc(Br)cnc2[nH]1	CHO-K1 Ca antag 26
CCc1cccc(C)c1NC(=S)N(CCN(C)C)C(C)c1ccco1 (stereo not drawn)	none
CN(C)c1ccc(-c2ccnc3c2CC(C)(C(=O)Nc2ccc(Cl)c(C(F)(F)F)c2)O3)cc1 (stereo not drawn)	none
CCCCN1C(=O)/C(=C/C=C2\SCCN2C)SC1=S	CHO-K1 Ca ag 16
CCn1c(SCC(=O)O)nnc1-c1ccccc1OC	none
O=C(CCc1nc2ccccc2c(=O)[nH]1)N1CCN(S(=O)(=O)c2cccc(F)c2)CC1	none
COc1cccc(S(=O)(=O)NCc2ccc(C(=O)Nc3ccc(Cl)c(Cl)c3)cc2)c1	none
C#CCNC(=O)C[C@@H]1C[C@@]2(C(=O)OCC)CCCC=C2N(CCCCCCCC)C1=O	none (no result: CHRM1 PAM, M1 ag, CHRM1 antagonist)
C=CCn1c(C)cc(C(=O)CSc2nc3ccccc3[nH]2)c1C	CHO-K1 Ca ag 18, CHRM1 antagonist 39
CCc1cccc(OCC(=O)Nc2ccc(C)c(S(=O)(=O)N3CCCCCC3)c2)c1	CHRM1 antagonist 46
Cc1ccc(NC(=O)C2CCN(S(=O)(=O)c3ccc4c(c3)CCCC(=O)N4)CC2)cc1N(C)C	none
O=C(Cc1ccccc1F)Nc1cc(S(=O)(=O)N2CCOCC2)ccc1N1CCCC1	none
CCOc1cccc(NC(=O)C(Cc2cccs2)c2nn[nH]n2)c1 (stereo not drawn)	CHO-K1 Ca antag 27
N#CC1(NC(=O)COc2ccccc2[N+](=O)[O-])CCCCC1	CHRM1 antagonist 37
CCN=C(NCC)SC1CC(=O)N(c2ccccc2)C1=O (stereo not drawn)	CHRM1 antagonist 25
CCOC(=O)C1=C(NC(=S)NC(=O)c2ccccc2)c2ccccc2CC1(C)CC (stereo not drawn)	CHO-K1 Ca ag 20.4
